ER stress death – ER stress cell death inhibition. AID 1010. 48,000 compounds, 0.33% hits. CSM14.1 thapsigargin ER stress survival, ATP luminescence. relative survival (cellular ATP), % at 15 µg/mL (by protocol);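 active = survival measured by cellular ATP above 50% at 15 µg/ml in the first screen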;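 note: cell death triggered by about 15 µM thapsigargin; ATP read 24 h after thapsigargin was added; plate controls were thapsigargin with DMSO for no effect and DMSO without thapsigargin for full effect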
Active calls of the source: *. This is one part of a sample in which hits are shown more often than they occur.

SMILES	ER stress death
COc1ccc(C(NC(=O)c2ccccc2)c2ccc3cccnc3c2O)cc1 (centres undefined)	7
O=C(O)/C=C/C(=O)Nc1ccc(-c2ccc(NC(=O)/C=C/C(=O)O)cc2)cc1	-3
CCC(=O)N1c2ccccc2NC2=C(C(=O)CC(c3ccc(OC)cc3)C2)C1c1ccccc1 (centres undefined)	-1
O=C(c1ccc(F)cc1)N1CCN(Cc2cccc(Oc3ccccc3)c2)CC1	32
CCC(=O)Nc1nc(-c2ccccc2)nc(C)c1C(C)=O	3
Cc1ccc(-n2c(C)cc(/C=N/NC(=O)c3ccncc3)c2C)cc1C	67*
COc1ccc(CC(=O)N2CCN(c3cccc(Cl)c3)CC2)cc1OC	7

High-throughput results (PubChem)
